Drawing on PubChem BioAssay (NCATS), this text covers activation and Potency for 27 molecules.

The target in assay [1] is Cellular tumor antigen p53 (Homo sapiens) (UniProt P04637). The assay is described as follows: Primary qHTS for small molecule compounds that upregulate eGFP-tagged delta133p53alpha (in N-terminal) cells. (AID 2060322). Further: nearly all actives have a fitted effect of over 75% in size. Further: potency means the concentration at half of the fitted maximal effect.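 On activation: cells pre-induced with doxycycline then dosed without doxycycline; series mostly up to about 56 µM; 0% = DMSO vehicle and 100% = reference activator.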 The conditions noted are these: NCI-H358 eGFP-delta133p53alpha fluorescence, 24 h; activation: stronger effect = higher value. In short, it runs like this: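 NCI-H358 cells pre-induced 24 h with 10 ng/ml doxycycline for eGFP-delta133p53alpha, plated dox-free and exposed 24 h at 37C to titrated compounds. Fixed, Hoechst-stained; gated GFP peak intensity by laser scanning cytometry, normalized to DMSO (0%) and 57.5 uM 5-azacytidine (100%).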

In assay [2] the target is Aldehyde dehydrogenase, mitochondrial (Homo sapiens) (UniProt P05091). The assay is described as follows: qHTS for Inhibitors of the Aldehyde Dehydrogenase Family (ALDH2) Primary screen (AID 2061308).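 Further: plate controls were vehicle for no effect and reference inhibitor for full effect; nearly all actives have a fitted effect of over 55% in size.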 Background: In qHTS, concentration-response curves come from the screen itself.
Assay [3] deals with Retinaldehyde dehydrogenase 3 (Homo sapiens) (UniProt P47895). The assay is described as follows: qHTS for Inhibitors of the Aldehyde Dehydrogenase Family (ALDH1A3) Validation screen (AID 2061312). Further: on the % scale 0 is the no-effect control and ±100 the full control effect; nearly all actives have a fitted effect of over 45% in size.
Assay [4] shares this target. The assay is described as follows: qHTS for Inhibitors of the Aldehyde Dehydrogenase Family (ALDH1A3) Primary screen (AID 2061315).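 Further: plate controls were DMSO vehicle for no effect and reference inhibitor for full effect.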

“And” between values parts separate entries of the source, which are not always exact repeats. Equal values may be shown once. Records with an inconclusive call do not appear. A number with no mark means an inactive call. The source made the active and inactive calls. The call rests on the fitted dose curve; in most records, active means well fitted curve in the direction sought with a large enough effect; inconclusive means small, poorly fitted or top-dose-only effect, or another doubt; inactive means no such curve, though single readings can be large; an effect the other way counts as inactive or inconclusive. Numbered stars: 1 amine (or outer) side, 2 acyl side, 3 side chain; on linkers, the order of the positions; unused ones are H or OH. Bridge positions count the residues as written; N and C are the ends. Square brackets hold non-standard residues; d marks the D form. Peptide text beside a SMILES is read from it. * marks the point of attachment. pTerphenylCO(4''-OnC5H11) = CCCCCOc1ccc(-c2ccc(-c3ccc(C(=O)*)cc3)cc2)cc1; Orn(4R-OH,5R-OH) = O=C([C@H](C[C@@H](O)[C@@H](O)N[*:3])N[*:1])[*:2]; hTyr(3S-OH,4S-OH) = N[C@H](C(=O)O)[C@H](O)[C@@H](O)c1ccc(O)cc1; Pro(3S-OH,4S-Me) = C[C@H]1CN[C@H](C(=O)O)[C@H]1O; Hyp = O=C(O)[C@@H]1C[C@@H](O)CN1

Cellular tumor antigen p53 (Homo sapiens), sequence (P04637 whole entry, looked up): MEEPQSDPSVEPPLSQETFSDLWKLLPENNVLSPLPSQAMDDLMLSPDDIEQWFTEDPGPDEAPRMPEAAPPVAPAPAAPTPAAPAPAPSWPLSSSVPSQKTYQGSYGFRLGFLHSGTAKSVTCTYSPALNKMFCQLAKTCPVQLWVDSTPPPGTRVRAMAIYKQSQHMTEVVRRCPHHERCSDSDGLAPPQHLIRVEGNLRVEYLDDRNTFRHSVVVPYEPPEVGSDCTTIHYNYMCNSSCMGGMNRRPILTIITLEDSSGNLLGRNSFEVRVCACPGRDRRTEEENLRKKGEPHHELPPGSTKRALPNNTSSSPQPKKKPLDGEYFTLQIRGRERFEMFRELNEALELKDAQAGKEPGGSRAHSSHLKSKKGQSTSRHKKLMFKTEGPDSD

Regarding `CN1CCN(C2=Nc3ccccc3Nc3ccc(OS(=O)(=O)C(F)(F)F)cc32)CC1`, in assay [1], the activation is -11.9%. Further, the Potency entry in assay [2], in assay [3] and in assay [4] was “inactive” each time.

On to `Cc1ccccc1NC(=O)Nc1ccc(CN2C(=O)N([C@@H](CC(C)C)C(=O)N[C@@H](CC(=O)O)c3ccccc3)C(=O)C2(C)C)cc1`, for which the activation in assay [1] is -2.86%. Moreover, the Potency entry in assay [2], in assay [3] and in assay [4] was “inactive” each time.

With `O=C(N[C@@H]1CC[C@@H](c2cccc(F)c2F)CN(CC(F)(F)F)C1=O)N1CCC(n2c(=O)[nH]c3ncccc32)CC1`, the activation in assay [1] is -0.477%. For the same molecule, the Potency entry in assay [2], in assay [3] and in assay [4] was “inactive” each time.

For the molecule `Nc1ncnc2c1c(-c1ccc(Oc3ccccc3)cc1)nn2[C@@H]1CCCNC1`, the activation in assay [1] is 20%. Besides, the Potency entry in assay [2], in assay [3] and in assay [4] was “inactive” in each case.

As to `CN(C)c1nc(NC2CCC(NCCc3ccc(Br)cc3OC(F)(F)F)CC2)nc2ccccc12` (stereo not drawn), the Potency in assay [1] is 13.5 µM (active). The Potency entry in assay [2], in assay [3] and in assay [4] was “inactive” in each case.

On to `COc1cc(Nc2nc3ccccc3nc2NS(=O)(=O)c2ccc(NC(=O)c3ccc(OC)c(C)c3)cc2)cc(OC)c1`, for which the activation in assay [1] was -18.6%. In addition, the Potency result in assay [2], in assay [3] and in assay [4] was “inactive” each time.

On to `CC1(C)[C@H]2C[C@H](C/C=C\CCCC(=O)O)[C@@H](NC(=O)c3csc4ccc(O)cc34)[C@@H]1C2`, for which the activation in assay [1] was -4.77%. The Potency entry in assay [2], in assay [3] and in assay [4] was “inactive” each time.

As for `CC(C)NCC(C(=O)N1CCN(c2ncnc3c2C(C)CC3O)CC1)c1ccc(Cl)cc1` (stereo not drawn), the activation in assay [1] was 0.955%. The Potency result in assay [2], in assay [3] and in assay [4] was “inactive” each time.

Consider `c1ccc(Nc2nc3c(s2)CCCc2[nH]ncc2-3)nc1`, for which the activation in assay [1] is 8.59%. Also, the Potency entry in assay [2], in assay [3] and in assay [4] was “inactive” in each case.

Consider `COc1ccc(Cl)cc1[C@@]1(F)C(=O)Nc2cc(C(F)(F)F)ccc21`, for which, in assay [1], the activation is 24.8%. Besides, the Potency result in assay [2], in assay [3] and in assay [4] was “inactive” each time.

For the molecule `CC(=O)[C@H]1CC[C@H]2[C@@H]3C=CC4=CC(=O)CC[C@@]4(C)[C@@H]3CC[C@]12C`, the activation in assay [1] is -8.47% and 12.4%. In addition, the Potency entry in assay [2], in assay [3] and in assay [4] was “inactive” each time.

As for `CCCc1ccc(OCC(=O)N(Cc2nc(-c3cccnc3)no2)C(C)C)cc1`, the activation in assay [1] is -11.5%. The Potency result in assay [2], in assay [3] and in assay [4] was “inactive” in each case.

On to `NS(=O)(=O)c1ccc(N2N=C(c3ccccc3)CC2c2ccccc2)cc1` (stereo not drawn), for which, in assay [1], the activation was -18.6%. Also, the Potency result in assay [2], in assay [3] and in assay [4] was “inactive” in each case.

As to `CN1CCN(C2=Nc3ccccc3Nc3ccc(Cl)cc32)CC1`, the activation in assay [1] is 8.59%. For the same molecule, the Potency entry in assay [2], in assay [3] and in assay [4] was “inactive” in each case.

With `NC1=NC2(c3cc(NC(=O)c4ccc(F)cn4)ccc3F)COCC2CS1` (stereo not drawn), in assay [1], the activation was -6.68%. Moreover, the Potency result in assay [2], in assay [3] and in assay [4] was “inactive” each time.

Regarding `CCCCCOc1ccc(-c2ccc(-c3ccc(C(=O)N[C@H]4C[C@@H](O)[C@@H](O)NC(=O)[C@@H]5[C@@H](O)[C@@H](C)CN5C(=O)[C@H]([C@@H](C)O)NC(=O)[C@H]([C@H](O)[C@@H](O)c5ccc(O)cc5)NC(=O)[C@@H]5C[C@@H](O)CN5C(=O)[C@H]([C@@H](C)O)NC4=O)cc3)cc2)cc1` ({pTerphenylCO(4''-OnC5H11)}-[Orn(4R-OH,5R-OH)]T[Hyp][hTyr(3S-OH,4S-OH)]T[Pro(3S-OH,4S-Me)]; lactam 1-C), the activation in assay [1] was 22.9%. Moreover, the Potency entry in assay [2], in assay [3] and in assay [4] was “inactive” throughout.

`COc1ccc(-c2nc(-c3ccc(-c4cccc(Cl)c4)o3)[nH]c2-c2ccc(OC)cc2)cc1`: the activation in assay [1] is -3.82%. For the same molecule, the Potency result in assay [2], in assay [3] and in assay [4] was “inactive” in each case.

`CC1(C)CC(NC(=O)C(=O)Nc2ccc(Cl)cc2)CC(C)(C)N1`: the activation in assay [1] was 8.11%. Besides, the Potency result in assay [2], in assay [3] and in assay [4] was “inactive” each time.

Regarding `Cn1nc(C(C)(C)C)cc1C(=O)NC(Cc1cccc(Cl)c1)C(=O)NCC#N` (stereo not drawn), the activation in assay [1] was -4.3%. In addition, the Potency entry in assay [2], in assay [3] and in assay [4] was “inactive” each time.

As for `CC(C)(C#N)c1ccc(N2C(=O)OCc3cnc4ccc(-c5cnc6ccccc6c5)cc4c32)cc1`, the activation in assay [1] was -3.82%. Moreover, the Potency result in assay [2], in assay [3] and in assay [4] was “inactive” in each case.

Consider `CN(C)CCCNc1nc(CN2CCN(C(c3ccc(Cl)cc3)c3ccc(Cl)cc3)CC2)nc2ccccc12`, for which the activation in assay [1] is 16.2%. Further, the Potency result in assay [2], in assay [3] and in assay [4] was “inactive” each time.

With `O=c1[nH]c2ccccc2n1CCN1CCN(c2cccc(C(F)(F)F)c2)CC1`, the activation in assay [1] is -3.34%. Moreover, the Potency entry in assay [2], in assay [3] and in assay [4] was “inactive” each time.

Consider `CC(C)c1ccc(NC(=O)Cn2cnc3c2c(=O)n(C)c(=O)n3C)cc1`, for which, in assay [1], the activation is -14.8%. Further, the Potency entry in assay [2], in assay [3] and in assay [4] was “inactive” throughout.

For `Cc1c(C(=O)NCc2cccnc2)nn(-c2ccc(Cl)cc2Cl)c1-c1ccc(Cl)cc1`, in assay [1], the activation is 21%. Further, the Potency result in assay [2], in assay [3] and in assay [4] was “inactive” throughout.

As for `Oc1ccc2nc(CN3CCC(Cc4ccccc4F)CC3)[nH]c2c1`, the activation in assay [1] is -1.91%. Further, the Potency entry in assay [2], in assay [3] and in assay [4] was “inactive” in each case.

On to `O=C(CCc1nnc2n(Cc3ccc(Cl)cc3)c(=O)c3ccccc3n12)NCCC1=CCCCC1`, for which the activation in assay [1] is 4.3%. Besides, the Potency result in assay [2], in assay [3] and in assay [4] was “inactive” in each case.

Turning to `Cc1oc2nc3c(c(NC(=O)CN4CCCC4=O)c2c1C)CCCC3`, the activation in assay [1] was -3.82%. The Potency entry in assay [2], in assay [3] and in assay [4] was “inactive” each time.
